Source: PubChem
Compounds with a hit are over-represented: about 6.5% of the library has one in this group of screens.
FMDV inh – foot and mouth disease virus antiviral activity; FMDV antiviral cell-based qHTS; Potency, µM (titrated, usually from 57.9 µM), usual class: inhibitors; 410,000 tested, 1.2% active; calls by dose curve; tested in HEK293T cells; note: read-out not given here; nearly all actives have a fitted effect of over 45% in size
Marburg entry inh – Marburg virus entry inhibition; Potency, µM (highest dose often 37.8 µM), hits mostly inhibitors; Marburg virus pseudotyped entry inhibition, cell reporter; 300,000 tested, 1.8% active; calls by dose curve; tested in HEK293 cells
VACV mCherry inh – vaccinia inhibition (mCherry reporter); Vaccinia virus mCherry reporter infection, fluorescence; Potency, µM (doses to about 36.5 µM), hits mostly inhibitors; 310,000 tested, 0.63% active; AID 720579; calls by dose curve; tested in A549 cells; note: nearly all actives have a fitted effect of over 35% in size
HCMV antiviral – human cytomegalovirus inhibition; HFF cells, HCMV-luciferase reporter, 72 h; hits give low values; activity change, negative = inhibition, % at 57.5 µM; 410,000 tested, 4.5% active; AID 1259415; in the data active = activity change below about -60%; inconclusive = no clear call, values can overlap the other calls; inactive = above about -39%
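Inhibition of viral replication was scored as loss of reporter luminescence in HFFs infected with HCMV-luciferase (MOI 1 PFU/cell) for 72 h; compounds tested at 2 doses, normalized to buffer and Salinomycin controls.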
VACV Venus inh – vaccinia inhibition (Venus reporter). Vaccinia virus Venus reporter expression, fluorescence. Potency, µM (highest dose often 36.5 µM), most hits filed as inhibitors. 330,000 tested, 0.46% active. AID 720580; calls by dose curve; tested in A549 cells; note: nearly all actives have a fitted effect of over 30% in size
LASV entry inh – inhibitors of Lassa virus binding or cell entry; Lassa virus pseudotype entry inhibition, cell reporter; Potency, µM (top dose mostly 37.9 µM), most hits filed as inhibitors; 300,000 tested, 1.2% active; AID 540256; calls by dose curve; tested in HEK293 cells; note: nearly all actives have a fitted effect of over 50% in size
Each line names hits and unclear results; the compound was inactive in the other large screens.

O=C(Nc1ccc(-n2cccn2)cc1)C1CCCCN1Cc1cccc2c1OCO2 (stereo not given)	HCMV antiviral -68 (no result: Marburg entry inh, VACV mCherry inh, VACV Venus inh, LASV entry inh)
Nc1c(C(=O)Nc2ccc(Cl)cc2F)sc2nc(-c3cccs3)ccc12	Marburg entry inh inconclusive
Cc1ccc(C[n+]2cccc(-c3ccccc3)c2)c(C)c1	FMDV inh inconclusive, Marburg entry inh inconclusive, HCMV antiviral -96, LASV entry inh inconclusive
Cc1cnc([N+](=O)[O-])n1CCOC(=O)NC(=O)c1ccccc1Cl	HCMV antiviral -66 (no result: LASV entry inh)
O=C1NC(c2ccccc2Cl)Nc2ccccc21 (stereo not given)	Marburg entry inh inconclusive (no result: VACV mCherry inh, VACV Venus inh)
CCCCn1c2ccc(F)cc2c2nnc(SCCN(CC)CC)nc21	Marburg entry inh inconclusive, HCMV antiviral inconclusive, LASV entry inh inconclusive
CN(Cc1cccc(F)c1)CC(O)COCc1ccccc1Cl (stereo not given)	none
CCC(CC)C(=O)N1c2ccc(F)cc2CCC1C (stereo not given)	none
CCCCc1cc(=O)oc2cc(C)c3c(C(C)(C)C)coc3c12	none
COc1ccc(/C=C(\C#N)C(=O)OCC(=O)Nc2c(C)cccc2C)cc1	Marburg entry inh inconclusive, HCMV antiviral -61
COc1cc(/C=C\C(=O)NCc2ccc3c(c2)cc(C)n3C)cc(OC)c1OC	FMDV inh inconclusive, Marburg entry inh 5.17µM, LASV entry inh inconclusive
Cc1[nH]c(=O)[nH]c(=O)c1CCSSCCc1c(C)[nH]c(=O)[nH]c1=O	none (no result: FMDV inh, Marburg entry inh, VACV mCherry inh, VACV Venus inh, LASV entry inh)
COCCCN=C1NN=C(c2cc(C)n(-c3ccccc3F)c2C)CS1	Marburg entry inh 2.06µM, HCMV antiviral inconclusive, LASV entry inh 14.6µM (no result: VACV mCherry inh, VACV Venus inh)
Cc1ccccc1-c1ccc2ncnc(NCc3cccs3)c2c1	none (no result: Marburg entry inh, VACV mCherry inh, HCMV antiviral, VACV Venus inh, LASV entry inh)
FC(F)(F)c1ccc(CN2C[C@@H]3C(c4ccccc4)C4(c5cccnc5)CC3(C4)[C@H]2c2ccccc2)cc1 (stereo not given in full)	FMDV inh inconclusive, VACV mCherry inh inconclusive (no result: Marburg entry inh, LASV entry inh)
COc1ccc(-n2c(=O)c(CCc3ccccc3)nc3cnc(N(C)C)nc32)cc1	none (no result: Marburg entry inh, VACV mCherry inh, HCMV antiviral, VACV Venus inh, LASV entry inh)
CCC(c1nc2ccccc2[nH]1)n1c(-c2ccc3ccccc3c2)nc2ccccc21 (stereo not given)	none (no result: Marburg entry inh, LASV entry inh)
Cc1cc(C)n(Cc2ccc(NC(=O)c3ccc(COc4ccccc4Br)cc3)cc2)n1	FMDV inh 13µM, Marburg entry inh inconclusive, HCMV antiviral -90, LASV entry inh inconclusive (no result: VACV mCherry inh, VACV Venus inh)
CC(=O)N1c2ccccc2Oc2cc3ccccc3cc21	Marburg entry inh inconclusive, LASV entry inh inconclusive
COc1cc2c3c(c1OC)-c1cc(O)ccc1CC3NCC2 (stereo not given)	none (no result: VACV mCherry inh)
Cc1ccc(Cn2nnc3c(=O)[nH]c(C4CCN(S(=O)(=O)Cc5ccccc5)CC4)nc32)cc1	Marburg entry inh inconclusive, VACV mCherry inh inconclusive, VACV Venus inh inconclusive, LASV entry inh 11.2µM
O=C(NNc1c([N+](=O)[O-])cc(C(F)(F)F)cc1[N+](=O)[O-])c1ccco1	FMDV inh 32µM (no result: Marburg entry inh, VACV mCherry inh, VACV Venus inh, LASV entry inh)
CCN(CC)CCNC1=NCCn2c1cc1cc(OC)ccc12	Marburg entry inh inconclusive, LASV entry inh 8.2µM (no result: VACV mCherry inh, VACV Venus inh)
CS(=O)(=O)c1ccc(Cl)c(NC(=O)CCl)c1	FMDV inh 25µM, Marburg entry inh inconclusive, VACV mCherry inh inconclusive, VACV Venus inh inconclusive, LASV entry inh 18µM
COc1cccc(N2CCN(c3c(C#N)c(C(F)(F)F)nn3C)CC2)c1	FMDV inh inconclusive, Marburg entry inh inconclusive, HCMV antiviral -94, LASV entry inh inconclusive (no result: VACV mCherry inh)
CCOc1cccc(C2c3[nH]c4ccccc4c3CCN2C(=O)CCC2CCCC2)c1 (stereo not given)	LASV entry inh inconclusive (no result: Marburg entry inh)
CN(C)c1ncnc2c1ccn2C1OC(CO)C(O)C1O (stereo not given)	Marburg entry inh 2.2µM, VACV mCherry inh inconclusive, HCMV antiviral -98, VACV Venus inh inconclusive, LASV entry inh 3.5µM
CCN(CC)CC(O)CN(c1ccccc1)S(=O)(=O)c1ccc2ccccc2c1 (stereo not given)	Marburg entry inh inconclusive, VACV mCherry inh inconclusive, HCMV antiviral -67, LASV entry inh inconclusive
Cc1ccc(C)n1Cc1ccc(C(=O)O)cc1	Marburg entry inh 9.2µM (no result: VACV mCherry inh, HCMV antiviral, VACV Venus inh)
Cc1ccc(C)c(OCC(=O)Nc2ccccc2N2CCCC2)c1	Marburg entry inh inconclusive, VACV mCherry inh inconclusive
O=C(NCCc1ccc(Cl)cc1)Nc1ccc(Cl)cc1	none (no result: Marburg entry inh, VACV mCherry inh, VACV Venus inh, LASV entry inh)
Clc1ccc2c(c1)-c1[nH]ncc1CS2	HCMV antiviral -61
CSc1ccc(CN2CCC(C(=O)NCc3ccc(C)cc3)CC2)cc1	Marburg entry inh 16µM, LASV entry inh inconclusive (no result: VACV mCherry inh, VACV Venus inh)
COC(=O)C1C(=O)C(C(=O)/C=C/c2ccco2)C(=O)CC1(C)C (stereo not given)	none (no result: Marburg entry inh, VACV mCherry inh, HCMV antiviral, VACV Venus inh, LASV entry inh)
